# PubChem BioAssay AID624284 (Southern Research Specialized Biocontainment Screening …, 2012)
# Potency and affinity values are given separately. The source made the active and inactive calls. No rule for the calls is given here.
# Test: veev tc 83 cytopathic effect inhibition, infected cells, confirmatory (AID 624284)
# Settings: VEEV TC-83 infected cells; at 25 µM (top of the series)
row,Compound,inhibition
1,CCN1CCN(Cc2nc3cc([N+](=O)[O-])ccc3c(=O)n2-c2ccccc2)CC1,3.1% (inactive)
2,NS(=O)(=O)c1ccc(-n2c(-c3ccccc3)nc3ccc(Br)cc3c2=O)cc1,10.7% (inactive)
3,CCN1CCN(Cc2nc3ccc(C(N)=O)cc3c(=O)n2-c2ccccc2)CC1,-2.53% (inactive)
4,CCN1CCN(Cc2nc3ccc([N+](=O)[O-])cc3c(=O)n2C(C)C)CC1,-1% (inactive)
5,CCN1CCN(Cc2nc3ccc([N+](=O)[O-])cc3c(=O)[nH]2)CC1,-1%
6,CCN1CCN(Cc2nc3cccc([N+](=O)[O-])c3c(=O)n2-c2ccccc2)CC1,-2.17% (inactive)
7,CCN1CCN(Cc2nc3ccc(C(=O)N(C)C)cc3c(=O)n2-c2ccccc2)CC1,3.63% (inactive)
